{"source": "PubChem BioAssay AID372", "about": "(MTDP, 2006)", "note": "About 770 (0.77%) of roughly 100,000 compounds were called active. Cut-off read from the data, not from the text of the source: active = inhibition above about 50%; inactive = the rest. The entries come from a sample that favours actives as a whole.", "data": [{"molecular_target": "Gag-Pol polyprotein (Human immunodeficiency virus type 1 group M subtype B (isolate HXB2)) (UniProt P04585)", "assay": "RNase H inhibition, HIV 1 Gag Pol polyprotein, FRET biochemical assay, screening (AID 372)", "settings": "HIV-1 RT RNase H, FRET RNA/DNA substrate fluorescence; at 10 µM; hits give high values", "values": [{"smiles": "Cc1sc2nc(SCC(=O)c3ccc(O)c(O)c3)[nH]c(=O)c2c1C", "inhibition": "75% (active)"}, {"smiles": "CC(C)C(=O)NS(=O)(=O)c1ccc(N)cc1", "inhibition": "5% (inactive)"}, {"smiles": "O=C(Nc1ccc(Cl)c(-c2nc3ccccc3s2)c1)c1ccccc1F", "inhibition": "14% (inactive)"}, {"smiles": "COc1ccccc1C(=O)NC(=S)Nc1cc(-c2nc3ccccc3o2)ccc1C", "inhibition": "10% (inactive)"}, {"smiles": "CN(c1ccc(C(=O)Nc2cc(Cl)cc(Cl)c2)cc1)S(=O)(=O)c1ccccc1", "inhibition": "8% (inactive)"}, {"smiles": "CCc1ccc(-c2nc3cc(NC(=O)Cc4ccc(Cl)cc4)ccc3o2)cc1", "inhibition": "25% (inactive)"}, {"smiles": "N#C/C(=C/c1cccc2ccccc12)c1ccc([N+](=O)[O-])cc1", "inhibition": "36% (inactive)"}, {"smiles": "CCc1cc(=O)oc2c(C)c(OCc3ccc(Cl)cc3)ccc12", "inhibition": "5% (inactive)"}, {"smiles": "Cc1cccc(N2C(=O)NC(=O)/C(=C\\c3ccc(Oc4ccc([N+](=O)[O-])cn4)cc3)C2=O)c1", "inhibition": "13% (inactive)"}, {"smiles": "CC(=O)N(C1=C(Cl)C(=O)c2ccccc2C1=O)c1ccc(Cl)cc1", "inhibition": "32% (inactive)"}, {"smiles": "C/C(=N/NC(=O)C1COc2cc3ccccc3cc2O1)c1ccc([N+](=O)[O-])cc1", "note": "(stereo unspecified)", "inhibition": "10% (inactive)"}, {"smiles": "CCc1ccc2oc(-c3ccc(NC(=S)NC(=O)c4cccc(F)c4)cc3)nc2c1", "inhibition": "59% (active)"}, {"smiles": "Cc1cc2nc(-c3ccc(NC(=O)/C=C/c4ccco4)cc3)oc2cc1C", "inhibition": "57% (active)"}, {"smiles": "O=C(N/N=C/c1ccc(Cl)cc1Cl)c1cc(Br)ccc1O", "inhibition": "0% (inactive)"}, {"smiles": "Cc1ccc2oc(-c3ccc(NC(=O)c4ccc(C)c([N+](=O)[O-])c4)cc3)nc2c1", "inhibition": "0% (inactive)"}, {"smiles": "CCOc1cc(/C=C(/C#N)C(=O)Nc2cc(Cl)ccc2Cl)ccc1O", "inhibition": "51% (active)"}, {"smiles": "Cc1ccc(/C=C2\\SC(=S)N(CCC(=O)Nc3cc(Cl)ccc3O)C2=O)cc1", "inhibition": "10% (inactive)"}, {"smiles": "Cc1cc2nn(-c3ccc(Cl)cc3)nc2cc1NC(=O)c1ccccc1Br", "inhibition": "52% (active)"}, {"smiles": "Cc1c(NC(=S)NC(=O)/C=C/c2ccccc2)cccc1-c1nc2ncccc2o1", "inhibition": "52% (active)"}, {"smiles": "COc1cc(/C=C/c2nc3ccccc3c(=O)n2-c2ccccc2[N+](=O)[O-])ccc1O", "inhibition": "35% (inactive)"}, {"smiles": "O=C(c1cc(-c2ccccc2)nc2ccccc12)N1CCc2ccccc2C1", "inhibition": "9% (inactive)"}, {"smiles": "COc1ccc(OC)c(N(CC(=O)N(Cc2ccccc2)Cc2ccccc2)S(=O)(=O)c2ccccc2)c1", "inhibition": "21% (inactive)"}, {"smiles": "COc1ccc2oc(=O)c(C(=O)Nc3cccc([N+](=O)[O-])c3)cc2c1", "inhibition": "55% (active)"}, {"smiles": "COCCCNC(=O)CN(c1ccc(Cl)cc1)S(=O)(=O)c1ccccc1", "inhibition": "0% (inactive)"}, {"smiles": "O=C(O)c1ccc(C(=O)Nc2ccccc2Oc2ccccc2)c(C(=O)O)c1", "inhibition": "6% (inactive)"}, {"smiles": "Cc1ccc(C(=O)NC(=S)Nc2cc(Cl)cc(Cl)c2)cc1", "inhibition": "14% (inactive)"}, {"smiles": "O=C(/C=C/c1ccco1)Nc1ccc(C(=O)Nc2cccc(-c3nc4ccccc4o3)c2)cc1", "inhibition": "55% (active)"}, {"smiles": "Cc1ccc(S(=O)(=O)N(CC(O)CN(CC(C)C)CC(C)C)c2cccc(C)c2)cc1", "note": "(stereo unspecified)", "inhibition": "9% (inactive)"}, {"smiles": "Cc1cc2nn(-c3ccc(Cl)cc3)nc2cc1NC(=O)c1cc(Cl)ccc1Cl", "inhibition": "52% (active)"}, {"smiles": "Cc1ccc(S(=O)(=O)N2CCC(CN3C(=O)c4cccc5cccc(c45)C3=O)CC2)cc1", "inhibition": "25% (inactive)"}, {"smiles": "COCCNC(=O)COc1ccc(Cl)cc1Br", "inhibition": "14% (inactive)"}, {"smiles": "O=C1c2ccccc2NC(c2ccccc2F)N1c1ccc(Cl)cc1", "note": "(stereo unspecified)", "inhibition": "5% (inactive)"}, {"smiles": "O=C(Nc1ccc(S(=O)(=O)N2CCCCCC2)cc1)c1cccc([N+](=O)[O-])c1", "inhibition": "9% (inactive)"}, {"smiles": "O=C(Nc1ccc(F)cc1F)c1sc2ccccc2c1Cl", "inhibition": "16% (inactive)"}, {"smiles": "COC(=O)C1=C(C)NC(C)=C(C(=O)OC)C1c1cn(-c2ccccc2)nc1-c1ccco1", "inhibition": "4% (inactive)"}, {"smiles": "CC1(C)CC(=O)C=C(Nc2cc([N+](=O)[O-])ccc2N)C1", "inhibition": "7% (inactive)"}, {"smiles": "Cc1ccc(NC(=S)NC(=O)c2ccccc2Cl)cc1C", "inhibition": "11% (inactive)"}, {"smiles": "O=C(NC(=S)Nc1ccc(-c2nc3ncccc3o2)cc1)c1cccc(Cl)c1", "inhibition": "59% (active)"}, {"smiles": "COc1ccc(N2C(=O)c3cccc4c([N+](=O)[O-])ccc(c34)C2=O)cc1", "inhibition": "16% (inactive)"}, {"smiles": "CCCC(=O)Nc1sc(C(=O)N(CC)CC)c(C)c1C(=O)OC", "inhibition": "24% (inactive)"}, {"smiles": "N#C/C(=C/c1ccc(Sc2ccccc2)o1)C(=O)NCc1ccccc1", "inhibition": "25% (inactive)"}, {"smiles": "COc1ccccc1CNC(=O)c1cccc(C)c1", "inhibition": "2% (inactive)"}, {"smiles": "COc1cccc(/C=C2\\C(=O)NC(=O)N(c3ccc(Cl)c(Cl)c3)C2=O)c1", "inhibition": "1% (inactive)"}, {"smiles": "COc1cc(C(=S)N2CCCCC2)ccc1O", "inhibition": "0% (inactive)"}, {"smiles": "COc1cc(OC)c(OC)cc1CN1CCN(Cc2ccccn2)CC1", "inhibition": "5% (inactive)"}, {"smiles": "O=S(=O)(CCc1nnc(-c2ccc(Br)cc2)o1)c1ccc(Cl)cc1", "inhibition": "2% (inactive)"}, {"smiles": "COc1ccc(Br)cc1/C=C1/SC(N2CCCCC2)=NC1=O", "inhibition": "14% (inactive)"}, {"smiles": "O=C(NC(=S)Nc1ccc2oc(-c3ccc(F)cc3)nc2c1)c1ccc(Cl)cc1", "inhibition": "0% (inactive)"}, {"smiles": "Cc1ccc(C)c(NS(=O)(=O)c2cc(Cl)ccc2Cl)c1", "inhibition": "47% (inactive)"}, {"smiles": "CCc1cc(CC)c(Cc2c(CC)cc(CC)c(/C=N/NC(N)=O)c2CC)c(CC)c1/C=N/NC(N)=O", "inhibition": "50% (active)"}, {"smiles": "O=C(COc1ccccc1Br)N/N=C/c1ccccc1", "inhibition": "3% (inactive)"}, {"smiles": "CC1=C(C(=O)OCCc2ccccc2)C(c2ccc(C)s2)NC(=O)N1", "note": "(stereo unspecified)", "inhibition": "19% (inactive)"}, {"smiles": "O=c1c(O)c(-c2ccc(O)c(O)c2)oc2cc(O)cc(O)c12", "inhibition": "73% (active)"}, {"smiles": "CCOC(=O)c1ccc(NC(=O)Cc2ccccc2OC)cc1", "inhibition": "8% (inactive)"}, {"smiles": "Ic1cccc(-c2nc(-c3cccnc3)no2)c1", "inhibition": "55% (active)"}, {"smiles": "Cc1sc(NC(=O)c2ccc(F)cc2)c(C(N)=O)c1C", "inhibition": "8% (inactive)"}]}]}
